Experimental data as given in PubChem BioAssay (Tox21).
Results filed as inconclusive are left out. Activity calls are given as the source filed them. Unless noted, calls come from the whole dose curve.

Assays:
[1] = qHTS assay to identify small molecule antagonists of the sonic hedgehog signaling (Shh) pathway (AID 1259369); note: nearly all actives have a fitted effect of over 45% in size; note: potency is the fitted concentration of half-maximal effect
Outline: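 Antagonist mode: compound added to 3T3 Gli1-Luc cells followed by conditioned-medium stimulation, 24 h at 37 C, 5% CO2. Inhibition taken as loss of Gli1-driven luciferase luminescence.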

[2] = target: Estrogen receptor beta (Homo sapiens) (UniProt Q92731); assay: qHTS assay to identify small molecule agonists of the estrogen receptor beta (ER-beta) signaling pathway (AID 1259377; active = well fitted activation curve with a large enough effect in the signal ratio in the repeat runs, not every such curve was filed as active; the % refers to the signal ratio)
Chain of Estrogen receptor beta (Homo sapiens) (Q92731 whole entry, looked up): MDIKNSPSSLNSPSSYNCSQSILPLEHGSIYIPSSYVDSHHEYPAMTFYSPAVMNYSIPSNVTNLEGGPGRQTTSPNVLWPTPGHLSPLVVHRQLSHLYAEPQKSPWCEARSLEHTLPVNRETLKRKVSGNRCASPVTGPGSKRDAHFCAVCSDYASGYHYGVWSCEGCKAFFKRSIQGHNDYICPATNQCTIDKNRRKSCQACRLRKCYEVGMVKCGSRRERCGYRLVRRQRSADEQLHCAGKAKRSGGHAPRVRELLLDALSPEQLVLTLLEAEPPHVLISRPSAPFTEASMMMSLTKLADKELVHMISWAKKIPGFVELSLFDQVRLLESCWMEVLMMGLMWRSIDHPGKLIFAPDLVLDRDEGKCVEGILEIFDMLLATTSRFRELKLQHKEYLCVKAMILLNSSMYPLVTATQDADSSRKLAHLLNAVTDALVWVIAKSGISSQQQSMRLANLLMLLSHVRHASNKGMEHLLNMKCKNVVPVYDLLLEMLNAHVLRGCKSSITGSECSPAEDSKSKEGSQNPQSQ
Outline: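 Ratiometric beta-lactamase FRET read-out came after 2 h substrate loading at room temperature. It followed 16 h compound treatment at 37C of GripTite HEK293T cells carrying a UAS-bla reporter, plated in 2% charcoal-stripped FBS medium.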

[3] = target: Estrogen receptor beta (Homo sapiens) (UniProt Q92731); assay: qHTS assay to identify small molecule antagonists of the estrogen receptor beta (ER-beta) signaling pathway (AID 1259378; active = well fitted inhibition curve with a large enough effect in the signal ratio in the repeat runs, not every such curve was filed as active; the % refers to the signal ratio)
Outline: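 Antagonist mode: compounds added to beta-lactamase reporter HEK293T ER-beta-UAS cells stimulated with E2 (1nM final), 16 hr at 37C. LiveBLAzer B/G FRET substrate, 2 hours room temperature, fluorescence read-out.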

[4] = qHTS assay to identify small molecule agonists of the androgen receptor (AR) signaling pathway in the presence of an antagonist - cell viability counter screen (AID 1259379; active = well fitted curve in the direction sought with a large enough effect in the repeat runs; an effect the other way counts as inactive or inconclusive;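 note: MDA-kb2 human breast cancer cells carrying an MMTV luciferase reporter; series mostly up to about 92 µM; nearly all actives have a fitted effect of over 25% in size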)
Outline: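 Cytotoxicity counter-screen run in the same wells as the nilutamide-challenged (3.0 µM final) AR agonist assay in MDA-kb2 cells. Compounds tested at 15 concentrations for 16 h, 37 °C without CO2; CellTiter-Fluor fluorescence read.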

[5] = qHTS assay to identify small molecule agonists of the estrogen receptor beta (ER-beta) signaling pathway - cell viability counter screen (AID 1259380; active = well fitted curve in the direction sought with a large enough effect in the repeat runs; an effect the other way counts as inactive or inconclusive; note: nearly all actives have a fitted effect of over 30% in size)
Outline: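 Cell viability counter screen: CellTiter-Glo luminescence (30 min, room temperature) measured in the same wells as the beta-lactamase readout, after 16 hr compound exposure at 37C of ER-beta-bla HEK293T cells in 2% charcoal-stripped FBS medium.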

[6] = target: Androgen receptor (Homo sapiens) (UniProt P10275); assay: qHTS assay to identify small molecule agonists of the androgen receptor (AR) signaling pathway in the presence of an antagonist (AID 1259381); note: nearly all actives have a fitted effect of over 15% in size
Chain of Androgen receptor (Homo sapiens) (P10275 whole entry, looked up): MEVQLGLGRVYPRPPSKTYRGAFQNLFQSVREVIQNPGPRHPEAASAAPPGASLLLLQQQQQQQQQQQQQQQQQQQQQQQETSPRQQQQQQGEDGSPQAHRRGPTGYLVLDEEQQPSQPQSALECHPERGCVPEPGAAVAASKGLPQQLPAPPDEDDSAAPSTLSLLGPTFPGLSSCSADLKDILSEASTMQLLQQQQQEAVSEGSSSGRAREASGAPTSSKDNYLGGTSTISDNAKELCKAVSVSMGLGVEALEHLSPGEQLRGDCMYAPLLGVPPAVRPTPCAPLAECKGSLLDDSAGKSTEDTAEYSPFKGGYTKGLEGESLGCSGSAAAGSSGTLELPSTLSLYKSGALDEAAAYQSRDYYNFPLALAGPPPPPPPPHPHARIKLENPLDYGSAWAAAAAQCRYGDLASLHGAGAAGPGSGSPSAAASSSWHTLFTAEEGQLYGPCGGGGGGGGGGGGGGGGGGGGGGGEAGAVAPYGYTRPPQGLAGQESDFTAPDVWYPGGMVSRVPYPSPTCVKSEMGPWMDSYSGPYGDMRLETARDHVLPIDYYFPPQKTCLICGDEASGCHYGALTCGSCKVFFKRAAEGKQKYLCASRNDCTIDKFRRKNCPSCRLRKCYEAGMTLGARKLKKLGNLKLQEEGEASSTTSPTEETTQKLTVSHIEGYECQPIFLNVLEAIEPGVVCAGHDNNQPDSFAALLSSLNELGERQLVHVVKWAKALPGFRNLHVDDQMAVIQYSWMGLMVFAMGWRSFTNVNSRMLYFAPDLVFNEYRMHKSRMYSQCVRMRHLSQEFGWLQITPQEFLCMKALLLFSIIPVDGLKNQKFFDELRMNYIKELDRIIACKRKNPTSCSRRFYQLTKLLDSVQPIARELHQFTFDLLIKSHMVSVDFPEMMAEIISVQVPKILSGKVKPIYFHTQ
Outline: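 Agonist-mode confirmation run against 3.0 uM final nilutamide: compounds titrated at 15 concentrations onto MDA-kb2 MMTV-luciferase reporter cells. Luminescence measured with ONE-Glo following 16 hr incubation, 37C, 0% CO2.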

[7] = qHTS assay to identify small molecule antagonists of the estrogen receptor beta (ER-beta) signaling pathway - cell viability counter screen (AID 1259382; active = well fitted curve in the direction sought with a large enough effect in the repeat runs; an effect the other way counts as inactive or inconclusive;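 note: HEK293T cells carrying ER-beta-UAS-bla reporter stimulated with estradiol; series mostly up to about 92 µM; nearly all actives have a fitted effect of over 55% in size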)
Outline: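 Cytotoxicity was measured in the same wells by CellTiter-Glo luminescence after 30 min at room temperature. Cells were ER-beta-bla HEK293T in charcoal-stripped serum, given compound together with 1 nM E2 and incubated 16 h at 37C.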

[8] = target: Estrogen receptor (Homo sapiens) (UniProt P03372); assay: qHTS assay to identify small molecule agonists of the estrogen receptor alpha (ER-alpha) signaling pathway in the presence of an antagonist (AID 1259383); note: top concentration of the series differs between compounds; nearly all actives have a fitted effect of over 15% in size
Chain of Estrogen receptor (Homo sapiens) (P03372 whole entry, looked up): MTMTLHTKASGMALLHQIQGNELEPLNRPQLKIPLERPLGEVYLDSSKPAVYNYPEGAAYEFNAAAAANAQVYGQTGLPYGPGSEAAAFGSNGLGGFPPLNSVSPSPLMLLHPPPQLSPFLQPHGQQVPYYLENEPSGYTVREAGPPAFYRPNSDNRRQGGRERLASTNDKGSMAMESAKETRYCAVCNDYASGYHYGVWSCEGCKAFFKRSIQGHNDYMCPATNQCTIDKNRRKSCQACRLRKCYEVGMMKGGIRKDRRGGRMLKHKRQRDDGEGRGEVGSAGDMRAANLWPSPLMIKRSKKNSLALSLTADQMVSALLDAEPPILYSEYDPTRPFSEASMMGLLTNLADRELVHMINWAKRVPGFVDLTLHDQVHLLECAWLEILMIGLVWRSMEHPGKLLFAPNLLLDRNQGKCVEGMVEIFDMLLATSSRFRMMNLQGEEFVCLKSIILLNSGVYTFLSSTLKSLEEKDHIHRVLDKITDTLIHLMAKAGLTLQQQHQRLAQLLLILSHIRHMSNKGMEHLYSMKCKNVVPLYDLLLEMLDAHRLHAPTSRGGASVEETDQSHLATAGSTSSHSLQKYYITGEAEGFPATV
Outline: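 Agonist-mode confirmation run in the presence of 10.0nM (final) ICI-182,780 antagonist. The reporter was ERE-driven luciferase in VM7Luc4E2 cells, grown in charcoal-stripped serum. Cells were exposed to 15-concentration compound series for 22hr, then ONE-Glo luminescence was read.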

[9] = qHTS assay to identify small molecule agonists or antagonists of the thyroid stimulating hormone receptor (TSHR) signaling pathway - wild type cell line counter screen (AID 1259384)
Outline: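 Counter screen in untransfected Hek293: compounds (15-point titration, triplicate) plus phosphodiesterase inhibitor Ro20-1724 added after 18 h plating; 30 min RT. Intracellular cAMP via competitive d2/cryptate immunoassay, 1 h incubation.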

[10] = target: Thyrotropin receptor (Homo sapiens) (UniProt P16473); assay: qHTS assay to identify small molecule antagonists of the thyroid stimulating hormone receptor (TSHR) signaling pathway (AID 1259385); note: nearly all actives have a fitted effect of over 20% in size
Chain of Thyrotropin receptor (Homo sapiens) (P16473 whole entry, looked up): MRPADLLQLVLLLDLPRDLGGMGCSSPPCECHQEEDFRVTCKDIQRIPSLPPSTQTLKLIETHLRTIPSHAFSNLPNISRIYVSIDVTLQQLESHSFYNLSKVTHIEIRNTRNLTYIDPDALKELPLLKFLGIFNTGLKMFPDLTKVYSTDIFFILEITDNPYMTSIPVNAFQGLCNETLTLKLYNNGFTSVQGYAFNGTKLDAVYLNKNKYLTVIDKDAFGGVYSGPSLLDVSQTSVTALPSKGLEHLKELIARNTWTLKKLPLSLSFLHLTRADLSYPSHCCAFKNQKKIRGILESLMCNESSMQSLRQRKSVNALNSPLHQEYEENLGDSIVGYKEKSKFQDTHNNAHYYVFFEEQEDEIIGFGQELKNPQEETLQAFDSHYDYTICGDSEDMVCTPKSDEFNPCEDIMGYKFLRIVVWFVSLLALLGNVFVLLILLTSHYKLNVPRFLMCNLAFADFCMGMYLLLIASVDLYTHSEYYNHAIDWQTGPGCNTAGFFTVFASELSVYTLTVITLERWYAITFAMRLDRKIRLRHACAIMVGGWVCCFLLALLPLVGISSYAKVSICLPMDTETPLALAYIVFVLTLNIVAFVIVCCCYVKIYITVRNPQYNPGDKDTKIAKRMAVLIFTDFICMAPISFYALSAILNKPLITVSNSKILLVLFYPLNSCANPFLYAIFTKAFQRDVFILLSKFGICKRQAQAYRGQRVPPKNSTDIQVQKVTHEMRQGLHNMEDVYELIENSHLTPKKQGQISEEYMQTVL
Outline: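 Antagonist mode: compound-treated TSHR-expressing HEK293 cells were stimulated with 1.5 ng/mL TSH (final) in presence of Ro20-1724 for 30 min at RT. HTRF cAMP detection after 1 h; each compound tested at 15 concentrations, triplicate.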

[11] = target: Progesterone receptor (Homo sapiens) (UniProt P06401); assay: qHTS assay to identify small molecule agonists of the progesterone receptor (PR) signaling pathway (AID 1346784); note: nearly all actives have a fitted effect of over 30% in size
Chain of Progesterone receptor (Homo sapiens) (P06401 whole entry, looked up): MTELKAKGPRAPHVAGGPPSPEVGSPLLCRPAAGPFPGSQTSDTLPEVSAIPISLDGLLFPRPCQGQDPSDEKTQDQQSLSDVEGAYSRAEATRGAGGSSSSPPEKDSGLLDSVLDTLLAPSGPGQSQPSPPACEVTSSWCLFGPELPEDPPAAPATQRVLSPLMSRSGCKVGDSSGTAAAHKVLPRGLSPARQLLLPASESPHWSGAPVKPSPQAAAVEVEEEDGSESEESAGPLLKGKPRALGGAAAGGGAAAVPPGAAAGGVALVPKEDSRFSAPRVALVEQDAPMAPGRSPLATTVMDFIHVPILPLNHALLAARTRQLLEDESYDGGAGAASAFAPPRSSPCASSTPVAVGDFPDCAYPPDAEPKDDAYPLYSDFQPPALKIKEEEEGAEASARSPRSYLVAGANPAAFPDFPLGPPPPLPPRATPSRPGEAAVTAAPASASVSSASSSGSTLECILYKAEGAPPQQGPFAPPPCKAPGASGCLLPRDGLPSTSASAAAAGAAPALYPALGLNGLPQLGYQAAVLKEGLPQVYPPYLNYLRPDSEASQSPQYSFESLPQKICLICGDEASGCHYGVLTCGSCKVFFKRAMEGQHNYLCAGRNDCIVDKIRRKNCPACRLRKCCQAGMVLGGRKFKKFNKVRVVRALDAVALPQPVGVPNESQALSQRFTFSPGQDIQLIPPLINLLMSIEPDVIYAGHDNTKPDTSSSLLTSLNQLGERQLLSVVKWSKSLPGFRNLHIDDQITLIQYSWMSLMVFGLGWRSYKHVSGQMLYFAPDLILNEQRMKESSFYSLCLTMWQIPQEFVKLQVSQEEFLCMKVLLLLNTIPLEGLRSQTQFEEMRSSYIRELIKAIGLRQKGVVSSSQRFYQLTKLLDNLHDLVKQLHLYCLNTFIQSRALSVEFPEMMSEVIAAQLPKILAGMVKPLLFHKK
Outline: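 Agonist qHTS: compounds pinned onto 3,000 PR-UAS-bla HEK 293T cells per well in charcoal-stripped serum medium, 16hr at 37C, then beta-lactamase activity measured by LiveBLAzer FRET fluorescence after 2 hours at room temperature.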

[12] = qHTS assay to identify small molecule antagonists of the progesterone receptor (PR) signaling pathway - cell viability counter screen (AID 1346798; active = well fitted curve in the direction sought with a large enough effect in the repeat runs; an effect the other way counts as inactive or inconclusive; note: series mostly up to about 92 µM; nearly all actives have a fitted effect of over 50% in size)
Outline: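 Cytotoxicity read as CellTiter-Glo luminescence (30 min, room temperature) in the same wells as the beta-lactamase readout. HEK293T PR-UAS-bla cells in charcoal-stripped 2% FBS received compound and R5020, then 16 h at 37C, 5% CO2.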

[13] = qHTS assay to identify small molecule agonists of the progesterone receptor (PR) signaling pathway - cell viability counter screen (AID 1346799); note: nearly all actives have a fitted effect of over 45% in size
Outline: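 Cytotoxicity measured by CellTiter-Glo luminescence (30 min, RT) in the same wells as the PR beta-lactamase agonist read. Those HEK293T cells had 16 h compound treatment at 37 C in 2% charcoal-stripped FBS medium.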

[14] = qHTS assay to identify small molecule antagonists of the TGF-beta/Smad signaling pathway - cell viability counter screen (AID 1346824; active = well fitted curve in the direction sought with a large enough effect in the repeat runs; an effect the other way counts as inactive or inconclusive; note: nearly all actives have a fitted effect of over 50% in size)
Outline: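 Cytotoxicity counter-screen run in the same wells as the beta-lactamase Smad reporter read: CellTiter-Glo luminescence after 30 min at room temperature. HEK 293T SBE-bla cells had 5 hr compound exposure at 37 C with TGF-beta1 (0.25 ng/mL stock).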

[15] = qHTS assay to identify small molecule agonists of the TGF-beta/Smad signaling pathway - cell viability counter screen (AID 1346829; active = well fitted curve in the direction sought with a large enough effect in the repeat runs; an effect the other way counts as inactive or inconclusive; note: top concentration of the series differs between compounds; nearly all actives have a fitted effect of over 45% in size)
Outline: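 Same-well cytotoxicity: CellTiter-Glo added after the 2 hr room-temperature beta-lactamase substrate step, luminescence measured 30 min later; cells had 5 hr of compound at 37 C.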

[16] = qHTS assay to identify small molecule agonists of the TGF-beta/Smad signaling pathway (AID 1346859; active = well fitted activation curve with a large enough effect in the signal ratio in the repeat runs, not every such curve was filed as active; the % refers to the signal ratio; note: series mostly up to about 77 µM)
Outline: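 Fluorescence (ex 405 nm; em 460 and 530 nm) was read 2 h after LiveBLAzer FRET substrate at RT. The preceding compound treatment of overnight-plated SBE-bla HEK293T cells lasted 5 h at 37 C.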

[17] = target: Thyrotropin-releasing hormone receptor (Homo sapiens) (UniProt P34981); assay: qHTS assay to identify small molecule antagonists of the thyrotropin-releasing hormone receptor (TRHR) signaling pathway (AID 1346877; active = well fitted inhibition curve with a large enough effect in the repeat runs, not every such curve was filed as active; note: series mostly up to about 51 µM)
Chain of Thyrotropin-releasing hormone receptor (Homo sapiens) (P34981 whole entry, looked up): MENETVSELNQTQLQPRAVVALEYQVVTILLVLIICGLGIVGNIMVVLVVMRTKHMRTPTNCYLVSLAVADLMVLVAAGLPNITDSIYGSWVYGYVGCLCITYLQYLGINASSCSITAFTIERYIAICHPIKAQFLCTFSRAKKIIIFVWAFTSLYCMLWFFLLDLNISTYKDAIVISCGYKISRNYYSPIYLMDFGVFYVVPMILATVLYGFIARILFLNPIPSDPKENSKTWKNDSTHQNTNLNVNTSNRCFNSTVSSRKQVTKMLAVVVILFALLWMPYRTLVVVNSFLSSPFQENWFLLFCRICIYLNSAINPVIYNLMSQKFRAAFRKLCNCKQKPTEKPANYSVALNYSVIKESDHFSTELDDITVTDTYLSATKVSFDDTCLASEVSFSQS
Outline: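 Antagonist mode: after a 5 min room-temperature compound exposure, cells were stimulated with 1 nM (final) TRH. Dye-loaded TRHR-HEK293 cells were used, and calcium-dependent fluorescence was followed for 3 min, with 15-point titrations run in triplicate.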

[18] = target: Thyrotropin-releasing hormone receptor (Homo sapiens) (UniProt P34981); assay: qHTS assay to identify small molecule agonists of the thyrotropin-releasing hormone receptor (TRHR) signaling pathway (AID 1346891); note: series mostly up to about 58 µM
Outline: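 Agonist-mode intracellular calcium readout: kinetic fluorescence over 3 min at 1 s intervals after compound addition to TRHR-HEK293 cells (18 h seeded, 2 h dye-loaded at 37 C). Fifteen concentrations, triplicates.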

[19] = qHTS assay to identify small molecule agonists of the estrogen receptor alpha (ER-alpha) signaling pathway in the presence of an antagonist - cell viability counter screen (AID 1259386; active = well fitted curve in the direction sought with a large enough effect in the repeat runs; an effect the other way counts as inactive or inconclusive; note: series mostly up to about 92 µM; nearly all actives have a fitted effect of over 30% in size)
Outline: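 Compounds tested at 15 concentrations for 22 h at 37C alongside 10.0nM (final) ICI-182,780 antagonist, in VM7Luc4E2 cells grown in phenol red-free, charcoal-stripped medium. Viability read by CellTiter-Fluor fluorescence after 1 h reagent incubation.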

[20] = target: Progesterone receptor (Homo sapiens) (UniProt P06401); assay: qHTS assay to identify small molecule antagonists of the progesterone receptor (PR) signaling pathway (AID 1346795; active = well fitted inhibition curve with a large enough effect in the signal ratio in the repeat runs, not every such curve was filed as active; the % refers to the signal ratio)
Outline: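 Antagonist mode with agonist R5020 at 1 nM final and 16 hr incubation at 37C. Reporter was beta-lactamase driven by UAS in HEK293T (PR-UAS-bla), 2% charcoal-stripped serum; signal from LiveBLAzer FRET substrate, 2 hr at room temperature.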
% is set by controls: 0 for no effect and ±100 for the full control effect.

COC(=O)C(c1ccccc1)C1CCCCN1 (stereo not given)
inactive: Potency [1] | outcome [2] | Potency [3] | Potency [4] | Potency [5] | Potency [6] | Potency [7] | Potency [8] | Potency [9] | Potency [10] | Potency [11] | Potency [12] | Potency [13] | Potency [14] | outcome [15] | outcome [16] | outcome [17] | outcome [18]

CC(COc1ccc(Oc2ccccc2)cc1)Oc1ccccn1 (stereo not given)
inactive: Potency [1] | outcome [2] | Potency [3] | Potency [4] | Potency [6] | Potency [9] | Potency [11] | Potency [14] | outcome [15] | outcome [17] | outcome [18]

O=C1c2ccccc2C(=O)c2ccccc21
inactive: activity change, negative = inhibition [1] 17.7% [at 19 µM] | activation [2] 1.09% [at 19 µM] | activity, negative = inhibition [3] 0.94% [at 19 µM] | activity change, negative = cytotoxicity [4] -1.61% [at 19 µM] | activity change, negative = cytotoxicity [5] 3.21% [at 19 µM] | activity change, negative = cytotoxicity [7] -0.678% [at 19 µM] | activation [8] 5.54% [at 19 µM] | cAMP activity change [9] -4.84% [at 18.9 µM, active compounds read high] | activity change, negative = inhibition [10] -0.629% [at 19 µM] | activity change, negative = cytotoxicity [19] 2.11% [at 19 µM] | activation [11] -0.0487% [at 19 µM] | activity change, negative = cytotoxicity [12] 9.36% [at 18.9 µM] | activity change, negative = cytotoxicity [13] 2.43% [at 19 µM] | viability change, negative = cytotoxic [14] -2.72% [at 15.8 µM] | activity change, negative = cytotoxicity [15] -4.2% [at 15.8 µM] | activity, negative = inhibition [17] -1.2% [at 10.5 µM] | activation [18] -0.0612% [at 11.8 µM]

c1cc2c(c(N3CCNCC3)c1)OCCO2
inactive: Potency [1] | outcome [2] | Potency [3] | Potency [4] | Potency [5] | Potency [6] | Potency [7] | Potency [8] | Potency [9] | Potency [10] | Potency [11] | Potency [20] | Potency [12] | Potency [13] | Potency [14] | outcome [15] | outcome [16] | outcome [17] | outcome [18]

Cc1coc2c1CCC(C)C2 (stereo not given)
inactive: Potency [1] | outcome [2] | Potency [3] | Potency [4] | Potency [5] | Potency [8] | Potency [9] | Potency [10] | Potency [11] | Potency [20] | Potency [12] | Potency [13] | Potency [14] | outcome [15] | outcome [16]

CN/C(=N\[N+](=O)[O-])NCC1CCOC1 (stereo not given)
inactive: Potency [1] | outcome [2] | Potency [3] | Potency [4] | Potency [5] | Potency [7] | Potency [9] | Potency [10] | Potency [12] | Potency [13] | Potency [14] | outcome [15] | outcome [16] | outcome [17] | outcome [18]

BrCCCCCCBr
inactive: outcome [2] | Potency [3] | Potency [4] | Potency [7] | Potency [8] | Potency [9] | Potency [10] | Potency [19] | Potency [11] | Potency [20] | Potency [13] | Potency [14] | outcome [15] | outcome [16] | outcome [17] | outcome [18]
active: Potency [1] 24.3 µM

CC(C)(C)C(=O)C(Oc1ccc(Cl)cc1)n1cncn1 (stereo not given)
inactive: Potency [1] | outcome [2] | Potency [3] | Potency [4] | Potency [5] | Potency [7] | Potency [8] | Potency [11] | Potency [14] | outcome [15] | outcome [16] | outcome [17] | outcome [18]
